An excerpt weighted towards active compounds, which were near 2.8% of everything screened.
pPAFAH FP inh – inhibitors of human plasma PAF acetylhydrolase (pPAFAH); AID 463082; 330,000 tested, 1.5% active; recombinant pPAFAH, FP-rhodamine probe fluorescence polarization; Q13093; inhibition, % at 3.39 µM;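 active means inhibition above the mean inhibition across the screen plus 3 SD, cut at about 25% in these data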;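 further: inhibitors block binding of the rhodamine activity-based probe so polarization drops; 0% = enzyme with DMSO and 100% = wells lacking pPAFAH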
Target sequence (Q13093 whole entry, looked up): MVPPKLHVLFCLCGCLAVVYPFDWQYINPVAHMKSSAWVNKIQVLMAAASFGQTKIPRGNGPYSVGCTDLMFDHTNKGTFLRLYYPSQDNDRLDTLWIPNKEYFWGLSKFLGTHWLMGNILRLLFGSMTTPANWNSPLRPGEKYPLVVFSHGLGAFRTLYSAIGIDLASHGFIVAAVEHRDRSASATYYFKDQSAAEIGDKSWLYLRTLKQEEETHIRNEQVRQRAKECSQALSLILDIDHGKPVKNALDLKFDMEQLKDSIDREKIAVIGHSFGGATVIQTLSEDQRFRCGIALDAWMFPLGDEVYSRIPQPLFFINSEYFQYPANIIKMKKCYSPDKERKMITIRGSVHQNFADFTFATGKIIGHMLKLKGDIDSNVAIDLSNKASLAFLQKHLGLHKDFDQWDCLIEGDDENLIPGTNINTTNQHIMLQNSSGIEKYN
PAFAH2 FP inh – inhibitors of human PAFAH2; 340,000 tested, 0.99% active; recombinant PAFAH2, FP-rhodamine activity probe, fluorescence polarization; inhibition, % at 3.39 µM;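 active means inhibition above the mean over all tested compounds plus 3 SD, cut at about 30% in these data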;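 further: inhibitors block probe labeling of enzyme so polarization drops; 0% = enzyme with DMSO and 100% = wells lacking PAFAH2 protein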
DAGLB inh – diacylglycerol lipase beta (human) inhibition | 340,000 tested, 0.059% active | Q8NCG7 | AID 504411 | inhibition, % at 5.17 µM | HEK293T DAGLB membrane lysate, EnzChek fluorogenic substrate; in the data active means inhibition above about 34%;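 further: 0% = enzyme with vehicle and 100% = wells lacking enzyme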
HTRA1 inh – HTRA1 (human) protease inhibition | Q92743 | recombinant HTRA1, FP-rhodamine activity-based probe, fluorescence polarization | inhibition, % at 5.96 µM | 340,000 tested, 0.5% active; in the data active means inhibition above about 36%;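 further: 0% = enzyme with DMSO and 100% = wells lacking enzyme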
PAFAH1B3 inh – PAFAH1B3 (human) inhibition. Q15102. recombinant PAFAH1B3, FP-rhodamine probe, fluorescence polarization. inhibition, % at 3.39 µM. 340,000 tested, 0.28% active. AID 492972;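 active means inhibition above the screen-wide average of all tested compounds plus 3 SD, cut at about 25% in these data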;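 further: 0% = enzyme with DMSO only and 100% = wells lacking PAFAH1B3 protein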
PAFAH1B2 inh – inhibitors of human PAFAH1B2; inhibition, % at 3.39 µM; 340,000 tested, 1.2% active; recombinant PAFAH1B2, FP-rhodamine activity probe, fluorescence polarization; AID 492953;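 active means inhibition above the mean of all tested compounds plus 3 SD, cut at about 24% in these data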;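 further: 0% = enzyme with DMSO and 100% = wells lacking PAFAH1B2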
PAFAH2 FP conf – PAFAH2 (human) inhibition, confirmed; 2,300 tested, 65% active; recombinant PAFAH2, FP-rhodamine activity probe, fluorescence polarization; AID 493030; shares compounds with PAFAH2 FP inh; inhibition, % at 3.39 µM;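 active means mean inhibition over three repeats above a set limit taken from the earlier primary screen, cut at about 30% in these data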;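 further: inhibitor blocks binding of rhodamine activity probe so polarization falls; 0% = enzyme with DMSO and 100% = wells lacking PAFAH2 protein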
Starred values were filed as active, the others as inactive; / = not tested or not shown.

SMILES	pPAFAH FP inh	PAFAH2 FP inh	DAGLB inh	HTRA1 inh	PAFAH1B3 inh	PAFAH1B2 inh	PAFAH2 FP conf
CCOc1ncccc1C(=O)OCC(=O)Nc1c(C)cccc1C	13	18	1	-1	0	2	/
CCCCCCCCCCCC1=C(O)C(=O)C=C(O)C1=O	13	53*	19	43*	19	16	40*
CC(c1ccco1)N(C(=O)c1ccccc1NS(=O)(=O)c1cc([N+](=O)[O-])ccc1Cl)c1ccccn1 (stereo not given)	7	63*	6	-2	-2	1	71*
O=C(COC(=O)C1CC1)Nc1ccc([N+](=O)[O-])cc1C(F)(F)F	13	53*	3	12	5	-4	45*
CC(Cc1cccnc1)NC(=O)c1cc(COc2ccc(F)cc2Cl)on1 (stereo not given)	1	-15	2	0	1	0	/
Cc1cccc(C(=O)N2c3ccccc3C(=O)OC2c2ccc3c(c2)OCO3)c1 (stereo not given)	-1	31*	0	-7	4	4	34*
COc1cc2nc(Nc3ccc(C)c(C)c3)nc(N)c2cc1OC	7	5	1	18	16	7	/
Cc1noc(C)c1COc1ccc(C(=O)OCC(=O)NCc2ccccc2Cl)cc1	12	76*	-1	-7	2	4	74*
CCN(CC)c1ccc(/C=N/N2C(C)CCCC2C)c(O)c1 (stereo not given)	2	-12	-3	-5	-10	0	/
O=C(Cn1ccc([N+](=O)[O-])n1)NCc1ccccc1	2	1	-4	7	5	4	/
CCOC(=O)CSc1nnc(CNC(=O)c2ccc([N+](=O)[O-])cc2)n1C	5	-4	-1	6	-1	-2	/
Cc1ccc(N2CCN(C(=O)c3ccccc3NC(=O)C3CC=CCC3C(=O)O)CC2)cc1 (stereo not given)	0	66*	0	0	7	2	57*
COc1cc(/C=C/C(=O)OCC(=O)N2CCCc3ccccc32)ccc1O	5	51*	2	6	6	2	41*
S=C(NCCCN1CCOCC1)Nc1ccc(N2CCOCC2)cc1	6	42*	3	1	12	10	4
CCOC(=O)N1CCN(C(=O)c2ccc(Cl)c(NC(=O)c3cccs3)c2)CC1	-3	0	1	0	6	2	/
Cc1ccsc1CN(C)CC(=O)NCC(=O)Nc1ccc(F)cc1	-2	2	-1	-3	5	2	/
O=C(COC(=O)/C=C/c1cccc(Br)c1)NC1CC1	4	32*	-3	0	-1	3	24
N/C(=N\OC(=O)c1cccs1)c1cccc(Br)c1	9	47*	-5	-10	-2	6	42*
O=C(OCC1CC(c2ccccc2)=NO1)c1ccc(Br)cc1 (stereo not given)	14	8	-5	2	-1	2	/
NC(=O)C1=C(N=C2CCCCC2)CCCC1	/	7	0	4	6	6	/
NS(=O)(=O)c1ccc(O)c(NC(=O)c2ccc([N+](=O)[O-])cc2)c1	6	31*	3	8	4	-3	29
O=C(O)c1ccc(N=C2NC(=O)C(CO)(CO)S2)cc1	3	-5	-1	1	6	-1	/
O=c1oc(-c2ccc([N+](=O)[O-])cc2)nc2ccc(O)cc12	5	85*	1	-6	11	7	67*
Cc1[nH]c2ccccc2c1SCc1nnc(SCc2ccc(Cl)cc2)n1C	9	30*	-4	-18	5	23	30*
CC1CCN(C(=O)COC(=O)/C=C/c2ccc(Br)o2)CC1	6	30*	1	14	7	1	11
Cc1ccc2cc(-c3noc(C4CCCCC4)n3)c(=O)[nH]c2c1	-1	47*	-3	7	-5	-3	51*
Cc1cc(C)cc(NC(=O)COC(=O)CC2CCCC2)c1	24	80*	-9	-11	4	4	66*

Source: PubChem BioAssay (The Scripps Research Institute Molecular Screening Center)
